“And” between values parts separate entries of the source, which are not always exact repeats. Equal values may be shown once. About 79,000 compounds went through this panel and 15% of them were active in at least one assay; those are over-represented in the sample as a whole. Values without a mark were called inactive. The source made the active and inactive calls. Cut-off read from the data, not from the text of the source: active = growth inhibition above about 70%; inactive = the rest.

This assay is described as follows: NCI Yeast Anticancer Drug Screen. Data for the mec2-1 strain (AID 157). The conditions noted are these: S. cerevisiae mec2-1 strain, at 50.0 µM (retest, dose inferred, filed as 5.0), active compounds read high. The gist of the method:
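Growth inhibition is read against vehicle-treated controls after compound exposure of the mec2-1 yeast strain, which is defective in DNA damage repair or cell cycle control.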
For `COc1ccc2[nH]c3c(C)c4ccncc4c(C)c3c2c1`, the growth inhibition was 99% (active).
Regarding `CC(=O)OC1OC(CI)C(OC(C)=O)C(OC(C)=O)C1OC(C)=O` (stereo not drawn), the growth inhibition was 21%.
As to `Cc1cc(NS(=O)(=O)c2ccc(N=Nc3cc(N=Nc4ccc(S(=O)(=O)Nc5cc(C)nc(C)n5)cc4)c4c(NC(=O)C(Cl)Cl)cccc4c3OC(=O)C(Cl)Cl)cc2)nc(C)n1` (tested in a mixture with another compound), the growth inhibition was 92% (active).
Take `Oc1cc2c(cc1C(c1ccc3c(c1)OCO3)N1CCN(C(c3ccc4c(c3)OCO4)c3cc4c(cc3O)OCO4)CC1)OCO2` (stereo not drawn): the growth inhibition is 99% (active).
The result for `O=[N+]([O-])c1ccc(N/N=C/CC(O)(C(F)(F)F)C(F)(F)F)c([N+](=O)[O-])c1` reads 98% (active); that for `CCCc1cc(=O)oc2c3c(c4c(c12)OC(C)(C)CC4)O[C@@H](C)[C@H](C)[C@H]3O`, 95% (active); that for `O=Cc1cc(Br)ccc1O`, 73% (active) and 77% (active).
`Cc1n(-c2ccccc2)c2c([n+]1Cc1ccc([N+](=O)[O-])cc1)C(=O)c1ccccc1C2=O`: the growth inhibition is 98% (active).
As for `Nc1ncnc2c1ncn2CCCl`, the growth inhibition is 5%.
With `CN(C)CCCN=c1c2ccccc2n(O)c2cccc([N+](=O)[O-])c12`, the growth inhibition is -4%.
Take `CCOc1ccc2ccccc2c1C(Cc1ccc(Cl)cc1)NCCO` (stereo not drawn): the growth inhibition is 6%.
`COc1ccc(Oc2ccccc2N)cc1`: the growth inhibition was 95% (active).
The result for `O=C1C(Cl)=C(Cl)C(Cl)(Cl)C(Cl)=C1Cl` reads 100% (active).
Turning to `CCCCCCCCCCCC(=O)CN1CCOCC1`, the growth inhibition is 100% (active).
The result for `CCC(C)(C)c1cc(O)c(C(C)(C)CC)cc1O` reads 67%; that for `CC[C@](O)(CC(=O)O[C@H]1C(=O)O[C@@H]2C[C@H]3C(C)=CC(=O)[C@@H](O)[C@]3(C)[C@H]3[C@@]4(O)OC[C@]32[C@@H]1[C@@H](C)[C@H]4O)C(C)C`, 98% (active).
The result for `Nc1ccccc1Oc1ccc(Cl)cc1Cl` reads 61%; that for `O=C1Nc2ccccc2C1(O)C/C(=N/O)c1ccc2ccccc2c1` (stereo not drawn), 40%; that for `NNC(=O)c1ccc(NC(=O)CSc2nc3ccccc3s2)cc1`, 28%.
The result for `C[C@H]1CC[C@H]([C@@H](C)[C@H]2[C@@H](O)C[C@H]3[C@@H]4CC[C@H]5C[C@@H](O)CC[C@]5(C)[C@H]4CC[C@]23C)NC1` reads 98% (active) and 99% (active); that for `CC(C)(c1ccc(O)cc1)c1ccc(O)cc1`, 34% and 51%; that for `O=C1/C(=C/c2ccc(Cl)cc2)CNC/C1=C\c1ccc(Cl)cc1`, 87% (active) and 78% (active).
Turning to `CCN(CC)c1ccc(/C=C/c2ccnc3ccccc23)cc1`, the growth inhibition was 98% (active) and 99% (active).
The result for `Oc1ccc(/C=N/NC(=S)NN2CCOCC2)nc1` reads 95% (active); that for `COc1ccc(-c2c(C#N)c(-c3ccc(C)cc3)n(NS(=O)(=O)c3ccccc3)c(=O)c2C#N)cc1`, 94% (active).
The result for `c1ccc(-c2[nH]c3ccccc3c2-c2ccccn2)cc1` reads -2%.
Regarding `Nc1cc2c(cc1Cl)[nH]c(=O)c1cc(Cl)ccc12`, the growth inhibition is 14%.
For the compound `C1=C(c2ccccc2)N(CCc2ccccc2)C(c2ccccc2)=CN1Cc1ccccc1`, the growth inhibition was 97% (active).
The result for `COC(=O)c1nnn(-c2ccc(S(N)(=O)=O)cc2)c1N` reads -10%; that for `O=C1C(CN2CCOCC2)CCCC1CN1CCOCC1` (stereo not drawn), 98% (active); that for `c1ccc(-c2nc3ccccc3[nH]2)cc1`, 19%.
The result for `O=Cc1cc([N+](=O)[O-])cc(CCl)c1O` reads -31%.
The result for `COC(=O)[C@]1(C)CCC[C@]2(C)c3ccc(C(C)C)cc3CC[C@@H]12` reads 97% (active); that for `CCOC(=O)c1ccc(NCc2ccc3ccccc3n2)cc1`, 14%.
With `CCCCCCCCCCCCCCCC(=O)NCC[N+](C)(C)C`, the growth inhibition was 100% (active).
As for `OC(c1nc2ccccc2[nH]1)C(O)C(O)C(O)c1nc2ccccc2[nH]1` (stereo not drawn), the growth inhibition is -18%.
The result for `O=[N+]([O-])c1ccc(N/N=C(/C=N/Nc2ccc([N+](=O)[O-])cc2)C(O)C(O)C(O)CO)cc1` (stereo not drawn) reads 99% (active) and 98% (active); that for `c1ccc2c(c1)CNc1ccccc1-2`, 21%.

Values taken from PubChem BioAssay (NCI).
